Only some compounds are listed: those with a hit (about 1.3% of all), similar ones and a draw of the others.
RecA intein inh: Mtb RecA intein splicing inhibitors, primary screen, biochemical, fluorescence, HTS. Protein RecA (Mycobacterium tuberculosis (strain ATCC 25618 / H37Rv)), P9WHJ3. cell-free RecA intein splicing. inhibition, % (concentration not given with the values). 0.75% of 290,000 active; in the data active = inhibition above about 30%;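 also: 0% = vehicle wells and 100% = reference inhibitor control wells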
Target sequence (P9WHJ3 whole entry, looked up): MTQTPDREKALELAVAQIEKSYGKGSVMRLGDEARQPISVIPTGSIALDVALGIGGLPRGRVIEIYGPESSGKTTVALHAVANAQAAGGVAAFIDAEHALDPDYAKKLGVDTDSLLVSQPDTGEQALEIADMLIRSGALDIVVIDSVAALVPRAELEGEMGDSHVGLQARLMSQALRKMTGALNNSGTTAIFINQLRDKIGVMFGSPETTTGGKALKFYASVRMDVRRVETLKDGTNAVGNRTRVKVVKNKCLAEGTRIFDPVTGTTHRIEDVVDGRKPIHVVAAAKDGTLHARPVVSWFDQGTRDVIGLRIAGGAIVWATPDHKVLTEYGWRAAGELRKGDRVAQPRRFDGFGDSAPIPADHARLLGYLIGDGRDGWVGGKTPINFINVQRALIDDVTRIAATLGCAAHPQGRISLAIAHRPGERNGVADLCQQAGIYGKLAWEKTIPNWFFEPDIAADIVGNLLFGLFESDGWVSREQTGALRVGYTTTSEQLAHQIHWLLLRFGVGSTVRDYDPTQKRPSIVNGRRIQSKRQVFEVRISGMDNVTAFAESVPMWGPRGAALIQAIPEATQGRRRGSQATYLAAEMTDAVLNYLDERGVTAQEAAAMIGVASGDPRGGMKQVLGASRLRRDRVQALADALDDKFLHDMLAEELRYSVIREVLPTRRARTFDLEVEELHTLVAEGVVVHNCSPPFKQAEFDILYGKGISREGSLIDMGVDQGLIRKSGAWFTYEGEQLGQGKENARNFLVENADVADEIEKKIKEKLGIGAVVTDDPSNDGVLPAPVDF
PrP 5UTR inh: inhibition of PrP 5' UTR reporter expression | 0.35% of 340,000 active | AID 488862, 2010 | cell-based PrP 5' UTR mRNA reporter, plate reader | inhibition, % (concentration not given with the values); in the data active = inhibition above about 52%; also: 0 = median of the neutral control wells
UGM FP inh: M. tuberculosis UGM enzyme inhibitors, primary screen, biochemical, fluorescence polarization, single point. inhibition, % at 10 µM. UDP-galactopyranose mutase (Mycobacterium tuberculosis (strain ATCC 25618 / H37Rv)), …. purified UGM, fluorescence polarization probe displacement. 0.06% of 320,000 active; in the data active = inhibition above about 10%, passing the limit was not always enough
BJeLR lethal: MLPCN primary cell-based screen for lethality selective to Ras in HRASV12 cells; BJeLR (HRASV12) viability, CellTiter-Glo ATP luminescence, 48 h; inhibition, % (no concentration beside the values); 0.17% of 300,000 active; in the data active = inhibition above about 50%
FadD28 binding: inhibitors of FadD28 bisubstrate probe binding, primary screen, biochemical, fluorescence polarization, single point | Mycobacterium tuberculosis FadD28 fatty-acid-AMP ligase | inhibition, % at 12.5 µM | 0.22% of 360,000 active | AID 588549, 2011; in the data active = inhibition above about 8.5%, passing the limit was not always enough
Rv3671c inh: Rv3671c serine protease inhibitors, primary screen, biochemical, fluorescence polarization, M. tuberculosis H37Rv; 0.048% of 320,000 active; P9WHR9; inhibition, % at 5.96 µM; in the data active = inhibition above about 38%;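 also: extracellular domain of Rv3671c used as enzyme; 0% = enzyme with DMSO and 100% = no enzyme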
An asterisk follows results filed as active; . = not tested or not shown.

SMILES	RecA intein inh	PrP 5UTR inh	UGM FP inh	BJeLR lethal	FadD28 binding	Rv3671c inh
COC(=O)c1ccc2c(c1)C(C)(C)C(/C=C/c1ccc(OC)c(OC)c1OC)=[N+]2C	1.8	-24.3	-3.7	52.0*	-2.1	-465.2
Cc1ccc(S(=O)(=O)/N=C2/NC(=O)/C(=C\c3cc(Br)cc(Br)c3O)S2)cc1	21.2	-20.5	-35.2	.	50.2*	.
C[C@@H]1C[C@@H]2OC(=O)[C@]3(C)[C@H]2[C@@H](OC3(C)O)[C@]2(C)C(=O)C=C[C@H]12 (some centres not stated)	5.2	-21.9	-1.2	-14.4	-0.4	1.1
Cc1ccc(S(=O)(=O)N(C)C[C@@H]2OCc3cn(nn3)CCCC(=O)N([C@H](C)CO)C[C@H]2C)cc1	.	.	.	.	0.3	.
COC(=O)c1ccc2c(c1)C(C)(C)C(/C=C/c1ccc(O)cc1)=[N+]2C	0.0	-32.4	-5.9	28.9	-9.6	-332.2
O=C(c1[nH]c(C(F)(F)F)nc1-c1ccccc1)N1CCN(Cc2c(F)cccc2Cl)CC1	.	.	.	.	-0.5	.
COC(=O)c1c(C)oc2ccc(N(C(=O)c3ccncc3)S(=O)(=O)c3ccc4ccccc4c3)cc12	38.4*	-21.6	1.1	4.1	-2.3	-13.6
CCC(=O)Nc1cccc(-c2ccc(N3CCC(C)CC3)nn2)c1	1.7	24.1	-1.4	-12.6	-3.4	7.5
CCc1nc2c(OCc3cccc(OC)c3)cccn2c1N(C)C(=O)c1ccc(OC)cc1	.	.	.	.	-3.5	.
CC(C)(CCC(=S)N1CCOCC1)c1ccccc1	.	-11.1	.	.	.	.
COc1ccc(C(=O)Nc2cc(C)on2)c(OC)c1	-1.0	-49.6	-0.8	-6.0	-1.4	6.9
CCCCCCCCNC(C)C(O)c1ccc(SC(C)C)cc1 (configuration not stated)	4.9	-17.8	-1.9	1.6	15.4*	-3.2
Cc1cc(C(=O)N2CCN(c3ccc(F)cc3)CC2)on1	-5.9	-29.2	1.9	11.7	-1.9	7.2
N#CCCn1cc(C=C2C(=O)NC(=O)NC2=O)c(-c2ccccc2)n1	-0.9	-15.8	-0.3	5.5	0.2	-1.1
Cc1ccc2c(c1)CCO[C@@]21O[C@H](CCO)C[C@H](O)[C@H]1O	.	.	.	.	-1.8	.
Cc1ccc(C(=O)NC(C#N)=C(Cl)Cl)cc1	33.2*	.	.	13.1	.	.
O=C1c2cccc(NCCNCCO)c2C(=O)c2cccc(NCCNCCO)c21	.	14.0	.	.	1.3	.
CC(=O)OCC(C)n1[nH]c2ccccc2c1=O (configuration not stated)	.	.	.	.	-0.5	.
Cc1ccc(S(=O)(=O)N(C)C[C@H]2OCCCC[C@@H](C)Oc3ccc(NC(=O)Cc4ccccc4)cc3C(=O)N([C@H](C)CO)C[C@@H]2C)cc1	.	.	.	.	-11.9	.
Nc1cccc(N2C(=O)c3cccc4c(N)ccc(c34)C2=O)c1	-79.4	12.1	29.4*	-1.9	0.3	6.2
NCCCCNCCCN	0.6	-8.5	2.0	4.4	-4.2	3.8
Nc1c(C(=O)NCCCc2ccccc2)c2nc3ccccc3nc2n1Cc1cccs1	32.3*	-26.9	0.9	-6.5	-11.2	-19.1
CC[C@H](C)/C=C(C)/C=C/C1=CC2=C(Cl)C(=O)[C@](C)(OC(C)=O)C(=O)C2=CO1	.	-21.1	.	.	17.2*	8.8
CC(C)CC(NC(=O)CCl)c1ccccc1 (configuration not stated)	43.6*	-14.7	2.2	-2.0	0.3	3.4
Cc1ccc(N(C)C2=NC(=O)CS2)cc1Cl	4.0	-12.9	0.0	-5.6	-1.0	-6.8
SMILES	RecA intein inh	PrP 5UTR inh	UGM FP inh	BJeLR lethal	FadD28 binding	Rv3671c inh
CC1(C(=O)NS(=O)(=O)c2ccccc2Cl)CCN1C(=O)COc1ccc(Cl)cc1 (configuration not stated)	.	.	.	.	-2.2	.
CC1(C(=O)NCc2ccccc2Br)CCN1Cc1csc2ccccc12 (configuration not stated)	.	.	.	.	-7.0	.
CC(=O)N1CC=C2C(C#N)=C(N)C(C#N)(C#N)C(CCc3ccccc3)C2C1 (configuration not stated)	18.9	3.9	-2.5	-11.9	0.5	-5.2
Cc1ccc(C)c(NC2=C(Cl)C(=O)OC2OC(=O)c2ccco2)c1 (configuration not stated)	46.0*	-10.3	2.2	2.5	-6.9	1.5
S=c1nc[nH]c2nc[nH]c12	-1.7	9.5	-1.3	76.4*	-3.9	-1.1
CSc1ccc(/C=N/Nc2cccc(C(=O)O)c2)cc1	.	38.9	.	.	12.8*	.
O=C(Nc1cccc(OC(=O)c2ccc(Br)o2)c1)c1ccccc1	43.2*	-22.7	0.5	-10.8	-2.6	9.9
CSC1=NSC2=NC(=O)/C(=C/c3coc4ccc(O)cc4c3=O)C(=N)N12	-3.4	-21.0	-3.2	.	11.9*	-13.7
O=C1COc2ccc(C(=O)CCl)cc2N1	31.7*	-19.7	-1.1	0.2	0.3	2.0
CC1(C)CC(=O)C2=C(C1)NC1=C(C(=O)c3ccccc31)C2c1cc([N+](=O)[O-])ccc1O (configuration not stated)	10.0	-31.5	-1.7	1.0	20.7*	26.9
Cn1c(SCC(=O)NCCc2ccccc2)ncc(C(=O)Nc2ccccc2)c1=O	4.2	-19.7	-0.1	-1.9	-3.5	7.1
Cc1cc(C)n(-c2nc3ccccc3s2)n1	0.2	-37.7	0.2	5.0	-0.1	-3.0
CCc1nc2c(OCc3ccc(Cl)cc3)cccn2c1N(C)C(=O)c1ccc(C)cc1	.	.	.	.	-6.1	.
Nc1ccc(S(=O)(=O)Nc2nccc(/C=C/c3ccc(Cl)cc3Cl)n2)cc1	0.5	-3.7	0.9	-2.6	0.2	-177.5
CS(=O)c1ccccc1O (configuration not stated)	-2.8	4.7	1.2	-4.1	-2.2	-1.8
O=c1cnnc(N/N=C/c2ccccn2)[nH]1	-7.5	25.2	-0.2	63.2*	0.1	-3.4
Cc1cc2nc(Sc3c([N+](=O)[O-])nc(C)n3Cc3ccccc3)[nH]c2cc1C	46.4*	-12.1	0.6	-0.9	-0.4	2.8
CCCSC1=N/C(=C\c2ccc([N+](=O)[O-])o2)C(=O)S1	.	-23.5	.	.	11.7*	.
Nc1ccc(Nc2ccccc2)c(S(=O)(=O)O)c1	1.9	.	-2.0	21.7	81.0*	5.4
CC1=C(C(=O)N2CCOCC2)CC(CC(=O)NC2CCCC2)C(=O)N1Cc1ccc(F)cc1 (configuration not stated)	.	.	.	.	-4.1	.
COc1ccc(C2c3ccc4ccccc4c3Oc3ncn(CCCN(C)C)c(=N)c32)cc1 (configuration not stated)	11.3	4.7	0.2	53.7*	-13.5	-18.6
O=C(Nc1cccc([N+](=O)[O-])c1)NC1CCCCCCC1	3.9	-41.5	1.1	.	17.6*	.
COc1ccc(N2CCN(c3cc(C(=O)Nc4cc(OC)c(OC)c(OC)c4)ncn3)CC2)cc1OC	.	.	.	.	0.7	.
COc1cccc(CN2CCC(C)(Oc3cccc(Cl)c3)C2)c1OC (configuration not stated)	.	.	.	.	-3.4	.

Screening data as filed in PubChem BioAssay.
